Measured values as given in PubChem BioAssay AID1159580 (chemical genetic matrix, 2015).
Hit rate of the full screen: of about 5,500 compounds, about 2,000 (36%) were called active. Not shown: some 18% with an inconclusive outcome. Cut-off read from the data, not from the text of the source: active = normalized growth mostly below about 0.91 (no sharp cut-off); inconclusive = no clear call, values can overlap the other calls; inactive = mostly above about 0.92. The list shows a part of the results.

Assay: chemical genetic growth profiling, strain panel (AID 1159580);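 note: tested at 20 µM; growth read once vehicle control cultures reached saturation at 30 °C; 1 = growth at the plate median or of vehicle wells; lower values mean less growth of the strain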
Details: growth OD

Measured: normalized growth

Cn1c(=O)[nH]c(=O)c2[nH]cnc21
inactive: S. cerevisiae deletion strains, locus YJR075W, strain HOC1, active compounds read low 0.995 | S. cerevisiae deletion strains, locus YKL009W, strain mrt4, active compounds read low 0.998 | S. cerevisiae deletion strains, locus YKL068W, active compounds read low 0.97 | S. cerevisiae deletion strains, locus YKL085W, strain MDH1 (second series), active compounds read low 0.976 | S. cerevisiae deletion strains, locus YKL085W, strain MDH1, active compounds read low 0.976 | S. cerevisiae deletion strains, locus YKL160W, strain elf1, active compounds read low 1 | S. cerevisiae deletion strains, locus YKL190W, strain CNB1, active compounds read low 0.995 | S. cerevisiae deletion strains, locus YKR001C, strain vps1, active compounds read low 0.987 | S. cerevisiae deletion strains, locus YKR026C, strain gcn3, active compounds read low 0.984 | S. cerevisiae deletion strains, locus YKR091W, strain srl3, active compounds read low 0.992 | S. cerevisiae deletion strains, locus YLL001W, strain dnm1, active compounds read low 1.01 | S. cerevisiae deletion strains, locus YLL026W, active compounds read low 1 | S. cerevisiae deletion strains, locus YLL041C, strain sdh2, active compounds read low 1 | S. cerevisiae deletion strains, locus YLR027C, strain aat2, active compounds read low 0.974 | S. cerevisiae deletion strains, locus YLR039C, strain RIC1, active compounds read low 0.974 | S. cerevisiae deletion strains, locus YLR058C, strain SHM2, active compounds read low 0.988 | S. cerevisiae deletion strains, locus YLR102C, strain apc9, active compounds read low 0.972 | S. cerevisiae deletion strains, locus YLR113W, strain HOG1, active compounds read low 0.998 | S. cerevisiae deletion strains, locus YLR221C, strain rsa3, active compounds read low 1.01 | S. cerevisiae deletion strains, locus YLR258W, strain gsy2, active compounds read low 0.999 | S. cerevisiae deletion strains, locus YLR262C, strain YPT6 (second series), active compounds read low 0.976 | S. cerevisiae deletion strains, locus YLR262C, strain YPT6, active compounds read low 1.01 | S. cerevisiae deletion strains, locus YLR268W, strain sec22, active compounds read low 0.956 | S. cerevisiae deletion strains, locus YLR320W, strain mms22, active compounds read low 0.987 | S. cerevisiae deletion strains, locus YLR330W, strain CHS5, active compounds read low 0.991 | S. cerevisiae deletion strains, locus YLR342W, strain FKS1 (second series), active compounds read low 1.01 | S. cerevisiae deletion strains, locus YLR342W, strain FKS1, active compounds read low 1.01 | S. cerevisiae deletion strains, locus YLR357W, strain rsc2, active compounds read low 0.971 | S. cerevisiae deletion strains, locus YLR370C, strain arc18, active compounds read low 0.989 | S. cerevisiae deletion strains, locus YLR371W, strain rom2, active compounds read low 0.96 | S. cerevisiae deletion strains, locus YLR384C, strain iki3, active compounds read low 0.983 | S. cerevisiae deletion strains, locus YLR418C, strain cdc73, active compounds read low 0.983 | S. cerevisiae deletion strains, locus YML016C, strain PPZ1, active compounds read low 0.986 | S. cerevisiae deletion strains, locus YML032C, strain rad52, active compounds read low 0.974 | S. cerevisiae deletion strains, locus YML120C, strain ndi1, active compounds read low 0.999 | S. cerevisiae deletion strains, locus YML124C, strain tub3, active compounds read low 0.972 | S. cerevisiae deletion strains, locus YMR058W, strain fet3, active compounds read low 1.01 | S. cerevisiae deletion strains, locus YMR078C, strain ctf18, active compounds read low 0.954 | S. cerevisiae deletion strains, locus YMR125W, strain sto1, active compounds read low 1.01 | S. cerevisiae deletion strains, locus YMR129W, active compounds read low 0.99 | S. cerevisiae deletion strains, locus YMR205C, strain PFK2, active compounds read low 0.998 | S. cerevisiae deletion strains, locus YMR223W, strain ubp8, active compounds read low 0.987 | S. cerevisiae deletion strains, locus YMR231W, strain pep5, active compounds read low 0.992 | S. cerevisiae deletion strains, locus YMR263W, strain SAP30, active compounds read low 0.953 | S. cerevisiae deletion strains, locus YMR307W, strain GAS1, active compounds read low 0.948 | S. cerevisiae deletion strains, locus YNL067W, strain RPL9B, active compounds read low 0.996 | S. cerevisiae deletion strains, locus YNL071W, strain lat1, active compounds read low 0.98 | S. cerevisiae deletion strains, locus YNL128W, strain TEP1, active compounds read low 0.987 | S. cerevisiae deletion strains, locus YNL153C, strain GIM3, active compounds read low 0.993 | S. cerevisiae deletion strains, locus YNL183C, strain NPR1, active compounds read low 0.925 | S. cerevisiae deletion strains, locus YNL209W, strain ssb2, active compounds read low 0.983 | S. cerevisiae deletion strains, locus YNL233W, strain BNI4, active compounds read low 0.981 | S. cerevisiae deletion strains, locus YNL248C, strain rpa49, active compounds read low 0.985 | S. cerevisiae deletion strains, locus YNL250W, strain rad50, active compounds read low 0.956 | S. cerevisiae deletion strains, locus YNL271C, strain bni1, active compounds read low 0.963 | S. cerevisiae deletion strains, locus YNL298W, strain CLA4, active compounds read low 0.972 | S. cerevisiae deletion strains, locus YNL307C, strain MCK1, active compounds read low 0.975 | S. cerevisiae deletion strains, locus YNL322C, strain KRE1 (second series), active compounds read low 0.968 | S. cerevisiae deletion strains, locus YNL322C, strain KRE1, active compounds read low 0.997 | S. cerevisiae deletion strains, locus YNR049C, strain mso1, active compounds read low 1 | S. cerevisiae deletion strains, locus YNR052C, strain pop2, active compounds read low 0.97 | S. cerevisiae deletion strains, locus YOL006C, strain TOP1, active compounds read low 0.965 | S. cerevisiae deletion strains, locus YOL012C, strain htz1 1.01 | S. cerevisiae deletion strains, locus YOL147C, strain pex11, active compounds read low 0.981 | S. cerevisiae deletion strains, locus YOR001W, strain rrp6, active compounds read low 1.01 | S. cerevisiae deletion strains, locus YOR061W, strain CKA2, active compounds read low 0.986 | S. cerevisiae deletion strains, locus YOR069W, strain VPS5, active compounds read low 0.981 | S. cerevisiae deletion strains, locus YOR070C, strain gyp1, active compounds read low 0.998 | S. cerevisiae deletion strains, locus YOR080W, strain dia2, active compounds read low 0.986 | S. cerevisiae deletion strains, locus YOR083W, strain WHI5, active compounds read low 0.933 | S. cerevisiae deletion strains, locus YOR106W, strain vam3, active compounds read low 0.977 | S. cerevisiae deletion strains, locus YOR136W, strain idh2, active compounds read low 0.967 | S. cerevisiae deletion strains, locus YOR144C, strain elg1, active compounds read low 0.958 | S. cerevisiae deletion strains, locus YOR184W, strain ser1, active compounds read low 0.966 | S. cerevisiae deletion strains, locus YOR231W, strain MKK1, active compounds read low 0.978 | S. cerevisiae deletion strains, locus YOR265W, strain rbl2, active compounds read low 0.988 | S. cerevisiae deletion strains, locus YOR270C, strain vph1, active compounds read low 0.981 | S. cerevisiae deletion strains, locus YOR290C, strain snf2, active compounds read low 0.987 | S. cerevisiae deletion strains, locus YOR316C, strain cot1, active compounds read low 0.972 | S. cerevisiae deletion strains, locus YPL051W, strain arl3, active compounds read low 0.988 | S. cerevisiae deletion strains, locus YPL055C, strain LGE1, active compounds read low 1 | S. cerevisiae deletion strains, locus YPL078C, strain atp4, active compounds read low 0.988 | S. cerevisiae deletion strains, locus YPL106C, strain sse1, active compounds read low 0.958 | S. cerevisiae deletion strains, locus YPL240C, strain hsp82, active compounds read low 1.02 | S. cerevisiae deletion strains, locus YPL241C, strain CIN2, active compounds read low 0.993 | S. cerevisiae deletion strains, locus YPL256C, strain CLN2, active compounds read low 0.972 | S. cerevisiae deletion strains, locus YPR119W, strain clb2, active compounds read low 0.974 | S. cerevisiae deletion strains, locus YPR141C, strain kar3, active compounds read low 0.952 | S. cerevisiae deletion strains, locus YPR163C, strain tif3, active compounds read low 0.965 | S. cerevisiae deletion strains, locus YPR167C, strain met16, active compounds read low 0.965 | S. cerevisiae deletion strains, strain wtn01, active compounds read low 0.982 | S. cerevisiae strains, strain wild type, active compounds read low 0.993
